Reference: PubChem BioAssay (NCATS)
Results filed as inconclusive are left out. A call without a number means that no potency is given here. Calls of active or inactive are those of the source. Calls follow the shape of the dose curve; as a rule, active = well fitted cell-killing curve with a large enough effect; inconclusive = small, poorly fitted or top-dose-only effect; inactive = flat fitted curve, though single readings scatter.

Test: Cell Viability - LYMP2-017 (AID 972); also: nearly all actives have a fitted effect of over 55% in size
Conditions: LYMP2-017 lymphoblastoid cell viability; series mostly up to 92.2 µM
Text: NIH Chemical Genomics Center [NCGC]
NIH Molecular Libraries Screening Centers Network [MLSCN]
National Institutes of Environmental Health Sciences [NIEHS]
National Toxicology Program [NTP]
We have developed a 1536-well cell-based assay for quantitative high throughput screening (qHTS) against a number of cell lines to determine in vitro cytotoxicity of small molecules. This particular assay uses a human lymphoblastoid cell line (LYMP2-017) purchased from Coriell Institute for Medical Research.
NCGC Assay Protocol Summary:
The CellTiter-Glo luminescent cell viability assay (Promega) is a homogeneous method to measure the number of viable cells in culture. The end point readout of this assay is based on quantitation of intracellular ATP, an indicator of metabolic activity, using the luciferase reaction. Luciferase catalyzes the oxidation of beetle Luciferin to oxyluciferin and light in the presence of ATP. The luminescent signal is proportional to amount of ATP present.
Using the CellTiter-Glo luminescent cell viability assay, the amount of cellular ATP was measured in the lymphoblastoid cell line with complete culture medium following compound treatment for 24 hours. The assay was performed in opaque white Kalypsys 1536-well plates. In the screen, tetraoctylammonium bromide was used as positive control. Library compounds were measured for their ability to cause acute toxicity in the cell line, as reflected by a decrease in intracellular ATP levels, in a concentration-dependent manner. […] AC50 values were determined from concentration-response data modeled with the standard Hill equation.
qHTS protocol for CellTiter Glo lymphoblastoid cellular assay
[Step] [Parameter] [Value] [Description]
1. Reagent; 5 uL; 2500 lymphoblastoid cells/well
2. Time; 5 hr; 37 C incubation
4. Controls; 23 nL; Tetraoctylammonium bromide 6.4pM to 92 uM
5. Time; 24 hr; 37 C incubation
6. Reagent; 5 uL; CellTiter Glo reagent
7. Time; 30 min; Room Temperature
8. Detection; Luminescence; Viewlux plate reader
Keywords: cell viability, cytotoxicity, lymphoblastoid cell line, luminescence, NTPHTS, NTPHTS_NCGC, NIEHS, DSSTox, MLSMR, MLSCN, NIH Roadmap, qHTS, NCGC
Potency is read from the fitted curve at half-maximal effect.

| SMILES | Potency |
| --- | --- |
| Cc1c(N)cccc1Cl | inactive |
| CC(=O)Nc1cccc(C)c1 | inactive |
| c1ccc2c(c1)ccc1ccccc12 | inactive |
| CCCCCCCC/C=C\CCCCCCCC(=O)N(CCO)CCO | inactive |
| CC(C)OCC1CO1 (stereo not given) | inactive |
| CCCCC(CC)COC(=O)COc1ccc(Cl)cc1Cl (stereo not given) | inactive |
| c1ccc2ncccc2c1 | inactive |
| COc1ccc([N+](=O)[O-])cc1N | inactive |
| Brc1cc(Br)c(Oc2cc(Br)c(Br)cc2Br)cc1Br | inactive |
| CCCCCCc1ccc(-c2ccc(C#N)cc2)cc1 | inactive |
| Cc1ccc(S(N)(=O)=O)cc1 | inactive |
| Oc1c(Cl)cc(Cl)c(Cl)c1Cl | inactive |
| C=CC1CO1 (stereo not given) | inactive |
| CC(C)(C)C(=O)C1C(=O)c2ccccc2C1=O | inactive |
| C=CC(=O)CC | inactive |
| c1ccc(Nc2cccc3ccccc23)cc1 | inactive |
| Cc1ccc(N)cc1[N+](=O)[O-] | inactive |
| Cc1cc(=O)oc2cc(O)cc(O)c12 | inactive |
| CCOc1ccc2nc(N)sc2c1 | inactive |
| Oc1cc2c(cc1O)[C@H]1c3ccc(O)c(O)c3OC[C@@]1(O)C2 | 31.6 µM (active) |

| SMILES | Potency |
| --- | --- |
| NC(=O)Nc1nc2ccccc2[nH]1 | inactive |
| CCCC(=O)OC(=O)CCC | inactive |
| CCN(CC)c1ccc2c(C)cc(=O)oc2c1 | inactive |
| Oc1ccc(O)c2c(O)cccc12 | 50.1 µM (active) |
| Cc1ccc(O)c(N)c1 | 50.1 µM (active) |
| CCCCC(CC)COCCCN (stereo not given) | inactive |
| Oc1cc(Cl)cc(Cl)c1Cl | inactive |
| Cc1ccc2ccc3cccc4ccc1c2c34 | inactive |
| Cc1ccccc1OCC1CO1 (stereo not given) | inactive |
| O=C(O)/C=C/c1ccc(/C=C/C(=O)O)cc1 | inactive |
| OCC(CO)(CBr)CBr | inactive |
| S=C(NC1CCCCC1)NC1CCCCC1 | inactive |
| CCCCCCCCOc1ccc(C(=O)O)cc1 | inactive |
| Nc1cc([N+](=O)[O-])ccc1O | inactive |
| Cc1cccnc1 | inactive |
| c1ccc(SCCSc2ccccc2)cc1 | inactive |
| O=[N+]([O-])c1ccc(F)cc1F | inactive |
| COc1cc(-c2ccc(N=C=O)c(OC)c2)ccc1N=C=O | inactive |
| c1c[nH]cn1 | inactive |
| CCC(Cl)CC(Cl)C(Cl)C(Cl)C(Cl)C(C)Cl (stereo not given) | inactive |
